Results reported in PubChem BioAssay (Tox21).
Values joined by “and” are separate entries in the source; they are usually repeats but may differ in a detail not shown here. Equal values may be shown once. Inconclusive results are not listed. Where a call stands in place of a potency, no number is given. More than one record can exist for a structure, and the calls need not agree. Active and inactive are the calls of the source. Unless noted, calls come from the whole dose curve; as a rule, active = well fitted curve in the direction sought with a large enough effect in the repeat runs; inconclusive = weak or mixed curves; inactive = no such curve, though single readings can be large; an effect the other way counts as inactive or inconclusive.

Key:
[1] = qHTS assay to identify small molecule antagonists of the estrogen related receptor (ERR) signaling pathway from Tox21 library (AID 1224848); note: nearly all actives have a fitted effect of over 50% in size
Procedure, shortened: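 Cells: ERR line, 2,000/well; 6 h preincubation 37 C/5% CO2. Cpd in DMSO via pin tool; 18 h, 37 C. ONE-Glo, 30 min RT, luminescence.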

[2] = qHTS assay to identify small molecule agonists of the estrogen related receptor (ERR) signaling pathway from Tox21 library (AID 1224849; calls by dose curve; note: nearly all actives have a fitted effect of over 15% in size); conditions: ERR reporter cell line, ONE-Glo luciferase, 18 h; at 92.4 µM (top of the series)
Procedure, shortened: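 ERR reporter cell line (NTP) seeded, rested 6 h at 37 C/5% CO2, then pinned with Tox21 compounds in DMSO. After 18 h at 37 C, ONE-Glo luciferase luminescence was read following 30 min at room temperature.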

[3] = qHTS RealTime-Glo MT Cell Viability Assay in HepG2 cells - 24 hour (AID 1224867); note: nearly all actives have a fitted effect of over 50% in size
Procedure, shortened: (§1)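 Viability was tracked continuously by NanoLuc luminescence from prosubstrate reduced by living HepG2 cells, at successive time points over 40 h of compound exposure. Cells with reagent were preincubated 5 h at 37 °C before compound addition.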

[4] = qHTS RealTime-Glo MT Cell Viability Assay in HEK293 cells - 32 hour (AID 1224868); note: nearly all actives have a fitted effect of over 50% in size; note: potency is the fitted concentration of half-maximal effect
Procedure, shortened: (§2)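 Viability tracked continuously by luminescence as live cells reduce a prosubstrate for NanoLuc; HEK293 cells preincubated 5 h, compound-treated at 37 C, and read at 0, 8, 16, 24, 32 and 40 h.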

[5] = A CellTox Green Cytotoxicity Assay to monitor cytotoxicity in HEK293 cells - 0 hour (AID 1224869); note: nearly all actives have a fitted effect of over 50% in size
Procedure, shortened: (§3)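 HEK293 cells premixed with CellTox Green dye were seeded at 600 cells/well and left 5 h at 37 C/5% CO2 before pin transfer of 23 nL compound in DMSO. Fluorescence from dye bound to dead-cell DNA was read during 40 h treatment.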

[6] = qHTS RealTime-Glo MT Cell Viability Assay in HepG2 cells - 40 hour (AID 1224870); note: nearly all actives have a fitted effect of over 50% in size
Procedure, shortened: (§4)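 HepG2 cells mixed with RealTime-Glo MT reagents (NanoLuc plus cell-permeant prosubstrate) were seeded at 600 cells/well, incubated 5 h at 37 C/5% CO2, then pinned with compounds in DMSO; nonlytic luminescence tracked viability during 40 h treatment.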

[7] = A CellTox Green Cytotoxicity Assay to monitor cytotoxicity in HEK293 cells - 40 hour (AID 1224871); note: nearly all actives have a fitted effect of over 45% in size
Procedure, shortened: as §3

[8] = qHTS RealTime-Glo MT Cell Viability Assay in HEK293 cells - 16 hour (AID 1224872)
Procedure, shortened: as §2

[9] = qHTS RealTime-Glo MT Cell Viability Assay in HEK293 cells - 40 hour (AID 1224874); conditions: RealTime-Glo luminescence; max response: stronger effect = lower value; note: nearly all actives have a fitted effect of over 50% in size; note: potency is the fitted concentration of half-maximal effect
Procedure, shortened: (§5)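 HEK293 cells mixed with RealTime-Glo reagents (NanoLuc plus cell-permeant prosubstrate) at 600 cells/well, preincubated 5 h at 37 C/5% CO2, then given 23 nL compound in DMSO. Nonlytic luminescence from viable cells was read at 0, 8, 16, 24, 32 and 40 h.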

[10] = A CellTox Green Cytotoxicity Assay to monitor cytotoxicity in HEK293 cells - 24 hour (AID 1224875); note: nearly all actives have a fitted effect of over 45% in size
Procedure, shortened: as §3

[11] = qHTS RealTime-Glo MT Cell Viability Assay in HepG2 cells - 32 hour (AID 1224877); note: nearly all actives have a fitted effect of over 55% in size
Procedure, shortened: as §1

[12] = A CellTox Green Cytotoxicity Assay to monitor cytotoxicity in HepG2 cells - 24 hour (AID 1224878); note: nearly all actives have a fitted effect of over 45% in size
Procedure, shortened: (§6)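 HepG2 cells were seeded together with the CellTox Green dye at 600 cells/well, left 5 h at 37 C/5% CO2, then given compounds in DMSO. Fluorescence from dye bound to dead-cell DNA was read repeatedly over 40 h of treatment at 37 C.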

[13] = A CellTox Green Cytotoxicity Assay to monitor cytotoxicity in HepG2 cells - 40 hour (AID 1224879); note: nearly all actives have a fitted effect of over 40% in size; note: potency is the fitted concentration of half-maximal effect
Procedure, shortened: as §6

[14] = qHTS RealTime-Glo MT Cell Viability Assay in HEK293 cells - 0 hour (AID 1224880); note: top concentration of the series differs between compounds; nearly all actives have a fitted effect of over 45% in size
Procedure, shortened: as §5

[15] = A CellTox Green Cytotoxicity Assay to monitor cytotoxicity in HEK293 cells - 32 hour (AID 1224881); note: nearly all actives have a fitted effect of over 40% in size
Procedure, shortened: as §3

[16] = A CellTox Green Cytotoxicity Assay to monitor cytotoxicity in HepG2 cells - 0 hour (AID 1224882); note: nearly all actives have a fitted effect of over 35% in size
Procedure, shortened: as §6

[17] = A CellTox Green Cytotoxicity Assay to monitor cytotoxicity in HepG2 cells - 32 hour (AID 1224883); note: nearly all actives have a fitted effect of over 50% in size; note: potency is the fitted concentration of half-maximal effect
Procedure, shortened: as §6

[18] = A CellTox Green Cytotoxicity Assay to monitor cytotoxicity in HEK293 cells - 8 hour (AID 1224884); note: nearly all actives have a fitted effect of over 35% in size
Procedure, shortened: as §3

[19] = qHTS RealTime-Glo MT Cell Viability Assay in HepG2 cells - 8 hour (AID 1224873); note: nearly all actives have a fitted effect of over 55% in size
Procedure, shortened: as §4

[20] = A CellTox Green Cytotoxicity Assay to monitor cytotoxicity in HepG2 cells - 16 hour (AID 1224876); note: nearly all actives have a fitted effect of over 45% in size
Procedure, shortened: as §6

SMILES: CON(C)C(=O)Nc1ccc(Cl)c(Cl)c1
- Potency [1]: inactive
- activity change, positive = activation [2]: -4.36% (inactive) and -0.559% (inactive)
- outcome [3]: inactive
- Potency [4]: 43.6 µM (active)
- Potency [5]: inactive
- outcome [6]: inactive
- Potency [7]: inactive
- outcome [8]: inactive
- Potency [9]: 43.6 µM (active)
- max response [9]: -28.4% (inactive)
- Potency [10]: inactive
- outcome [11]: inactive
- Potency [12]: inactive
- Potency [13]: inactive
- outcome [14]: inactive
- Potency [15]: inactive
- Potency [16]: inactive
- Potency [17]: inactive
- Potency [18]: inactive

SMILES: CCCCOC(=O)c1ccccc1C(=O)OCCCC
- Potency [1]: inactive
- activity change, positive = activation [2]: -4.86% (inactive) and -5.73% (inactive)
- outcome [3]: inactive
- Potency [4]: inactive
- Potency [5]: inactive
- outcome [6]: inactive
- Potency [7]: inactive
- outcome [8]: inactive
- outcome [19]: inactive
- max response [9]: -5.69% (inactive) and -1.79% (inactive)
- Potency [10]: inactive
- outcome [11]: inactive
- Potency [12]: inactive
- Potency [13]: inactive
- outcome [14]: inactive
- Potency [15]: inactive
- Potency [16]: inactive
- Potency [17]: inactive
- Potency [18]: inactive

SMILES: O=c1ccc(=O)[nH][nH]1
- Potency [1]: inactive
- activity change, positive = activation [2]: 3.51% (inactive) and 9.01% (inactive)
- outcome [3]: inactive
- Potency [4]: inactive
- Potency [5]: inactive
- outcome [6]: inactive
- Potency [7]: inactive
- outcome [8]: inactive
- outcome [19]: inactive
- max response [9]: -2.89% (inactive) and -0.4% (inactive)
- Potency [10]: inactive
- Potency [20]: inactive
- outcome [11]: inactive
- Potency [12]: inactive
- Potency [13]: inactive and 130 nM (active)
- outcome [14]: inactive
- Potency [15]: inactive
- Potency [16]: inactive
- Potency [17]: inactive and 130 nM (active)
- Potency [18]: inactive

SMILES: CCOC(=O)c1ccccc1C(=O)OCC
- Potency [1]: inactive
- activity change, positive = activation [2]: 2.2% (inactive) and 2.35% (inactive)
- outcome [3]: inactive
- Potency [4]: inactive
- Potency [5]: inactive
- outcome [6]: inactive
- Potency [7]: inactive
- outcome [8]: inactive
- max response [9]: 0.767% (inactive) and 3.18% (inactive)
- Potency [10]: inactive
- Potency [20]: inactive
- outcome [11]: inactive
- Potency [12]: inactive
- Potency [13]: inactive
- Potency [15]: inactive
- Potency [16]: inactive
- Potency [17]: inactive
- Potency [18]: inactive

SMILES: CC(C)C1(C)N=C(c2nc3ccccc3cc2C(=O)O)NC1=O (stereo not drawn)
- Potency [1]: inactive
- activity change, positive = activation [2]: 3.26% (inactive) and 5.33% (inactive)
- outcome [3]: inactive
- Potency [4]: inactive
- Potency [5]: inactive
- outcome [6]: inactive
- Potency [7]: inactive
- outcome [8]: inactive
- max response [9]: 4.12% (inactive) and 2.1% (inactive)
- Potency [10]: inactive
- Potency [20]: inactive
- outcome [11]: inactive
- Potency [12]: inactive
- Potency [13]: inactive
- Potency [15]: inactive
- Potency [16]: inactive
- Potency [17]: inactive
- Potency [18]: inactive

SMILES: O=c1[nH]c(=O)[nH]c(=O)[nH]1
- Potency [1]: inactive
- activity change, positive = activation [2]: 1.86% (inactive) and -0.392% (inactive)
- Potency [4]: inactive
- Potency [5]: inactive
- outcome [6]: inactive
- Potency [7]: inactive
- outcome [8]: inactive
- outcome [19]: inactive
- max response [9]: 1.39% (inactive) and 0.958% (inactive)
- Potency [10]: inactive
- Potency [20]: inactive
- outcome [11]: inactive
- Potency [12]: inactive
- Potency [13]: inactive
- outcome [14]: inactive
- Potency [15]: inactive
- Potency [16]: inactive
- Potency [17]: inactive
- Potency [18]: inactive
